# Data from PubChem BioAssay (NCI).
# This is part of a sample that, as a whole, favours compounds with a hit. Of some 83,000 tested, about 20% had one in any assay.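 The test compound was applied at a single concentration to cells in 96-well plates for 48 hours, and percent growth was recorded.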 Values without a mark were called inactive. Active and inactive are the calls of the source. Rule for the calls: active = growth percent below 10; inactive = the rest.
# What was measured:
# Assay in all cases: NCI-60 one-dose screen, 48 h (100 = growth as untreated, 0 = no growth, -100 = all killed)
# Details in all cases: 10 µM unless noted
# HT29 colon = tested on: HT29 colon
# SNB-75 CNS = tested on: SNB-75 CNS
# PC-3 prostate = tested on: PC-3 prostate
# SK-MEL-5 melanoma = tested on: SK-MEL-5 melanoma
# UACC-62 melanoma = tested on: UACC-62 melanoma
# LOX IMVI melanoma = tested on: LOX IMVI melanoma
# SK-MEL-28 melanoma = tested on: SK-MEL-28 melanoma
# SK-MEL-2 melanoma = tested on: SK-MEL-2 melanoma
# U251 CNS = tested on: U251 CNS
# SNB-19 CNS = tested on: SNB-19 CNS
SMILES,growth (HT29 colon),growth (SNB-75 CNS),growth (PC-3 prostate),growth (SK-MEL-5 melanoma),growth (UACC-62 melanoma),growth (LOX IMVI melanoma),growth (SK-MEL-28 melanoma),growth (SK-MEL-2 melanoma),growth (U251 CNS),growth (SNB-19 CNS)
COc1ccc2c(c1)C(=O)c1c-2c(OCCN(C)C)nc2cc(OC)ccc12,-43.6% (active),31.6%,10.1%,-48.6% (active),7.14% (active),-89.2% (active),29.7%,30.9%,–,–
CCC1=C(c2ccc(OC)cc2)C(C)(C)Oc2c1ccc(O)c2CN1CCCC1,50.4%,41.3%,47.1%,-97.6% (active),10.5%,-59.7% (active),-75.6% (active),-58.5% (active),–,–
CCC(C)(C)C(=O)O[C@H]1C[C@@H](C)C=C2C=C[C@H](C)[C@H](CC[C@@H]3C[C@@H](O)CC(=O)O3)[C@H]21,76.9%,13.7%,33.9%,–,–,-16.2% (active),62.3%,26.3%,4.81% (active),–
CCN(CC)c1ccc(CN(CC(=O)c2ccc(Cl)c(Cl)c2)Cc2ccccc2)cc1,105%,93%,83%,–,90.9%,94.3%,110%,96.9%,103%,–
N#Cc1c(N)[nH]c(S)c1C#N,99.9%,97.2%,87.9%,–,–,102%,113%,92%,101%,–
CC(=O)NC1(C(=O)O)CCCC1,116%,102%,–,112%,110%,106%,88.6%,–,107%,–
Clc1ccc2c(Nc3ccc4oc(NCCN5CCCC5)nc4c3)ccnc2c1,38.1%,79.8%,79.9%,99.1%,94.2%,29.5%,89.6%,105%,70.1%,–
CCCC[N+](CCCC)=c1ccc2nc3c(C)cc(N(CC)CC)cc3sc-2c1,-68.6% (active),-0.166% (active),-13.9% (active),-96.9% (active),-35.7% (active),-70.4% (active),-2.53% (active),-51% (active),-11.3% (active),–
N#CCCCCCn1c2ccccc2c2c3c(c4c5ccccc5[nH]c4c21)C(=O)N(O)C3=O,3.99% (active),29.4%,-3.49% (active),-97% (active),-35.7% (active),-81% (active),-2.36% (active),3.52% (active),-46.2% (active),–
COc1cc(/C=C/C(=O)N2CCN(C(=O)/C=C/c3ccccc3)CC2)cc(OC)c1OC,104%,–,93.6%,106%,100%,107%,110%,116%,103%,96.4%
COc1cc(C2CC(c3ccc(C)cc3)=NN2C(C)=O)ccc1Oc1ccnc2cc(Cl)ccc12 (stereo unspecified),77.1%,–,67.9%,91.1%,72.5%,65.6%,108%,60.6%,14.7%,58.1%
O=C(Nc1ccc(Cl)cc1)Nc1ccc(Oc2nncc3ccccc23)cc1,0.517% (active),-3.13% (active),-29% (active),-43.3% (active),-14.3% (active),-77.3% (active),-31.6% (active),12.4%,–,–
COc1ccc(C2CC(c3ccc(OC)c(OC)c3)=NN2C(=O)c2cc(OC)c(OC)c(OC)c2)cc1 (stereo unspecified),-1.1% (active),–,30.5%,5.8% (active),41.9%,36.1%,70.5%,12.6%,26%,38.9%
c1cnc2ccc3ncccc3c2c1,113%,89.5%,–,106%,99.2%,97.9%,85.5%,–,104%,–
COc1ccc(CCN2CCCN3C2=Nc2ccccc2S3(=O)=O)cc1,13.7%,16.2%,38.5%,35.9%,23.5%,27.7%,62.5%,51.9%,30%,–
O=C(CN1CCCCC1)Sc1nnc2sc3ccccc3n12,118%,74.6%,93%,99.2%,107%,103%,120%,109%,98.5%,–

SMILES,growth (HT29 colon),growth (SNB-75 CNS),growth (PC-3 prostate),growth (SK-MEL-5 melanoma),growth (UACC-62 melanoma),growth (LOX IMVI melanoma),growth (SK-MEL-28 melanoma),growth (SK-MEL-2 melanoma),growth (U251 CNS),growth (SNB-19 CNS)
O=C(Nc1ccc(Cl)cc1)Nc1ccc(Nc2nncc3ccccc23)cc1,32.4%,46.3%,1.46% (active),7.12% (active),13.4%,33.6%,44.1%,18.9%,18.3%,–
COc1ccc2nc(-c3ccc(-n4cncc4-c4ccc(OC)c(N)c4)cc3)sc2c1,96.8%,–,84.6%,–,101%,113%,106%,112%,105%,98.6%
O=C1N(C2CCCCC2)C(=O)N1C1CCCCC1,44.9%,–,-3% (active),16.9%,38.9%,31%,–,-7.37% (active),48%,68.6%
CC(C)(C)c1ccc(C(O)CCCN2CCC(C(O)(c3ccccc3)c3ccccc3)CC2)cc1 (stereo unspecified),-92.7% (active),–,-4.17% (active),–,-98.1% (active),-93.9% (active),–,-76.1% (active),-85.4% (active),4.49% (active)
Fc1ccc(-c2nnc(-c3c(-c4ccc(F)cc4)nc4ncccn34)o2)cc1,–,102%,104%,95.4%,100%,96.4%,101%,–,107%,107%
Cc1cc([N+](=O)[O-])c(C)cc1C(=O)O,104%,–,99%,–,100%,103%,–,114%,109%,101%
COc1ccc(-c2cncn2-c2ccc(-c3nc4cc(OC)c(OC)c(OC)c4s3)cc2)cc1N,43.7%,–,30.1%,26.9%,53.7%,62.4%,78.5%,7.6% (active),56.3%,72.1%
CN(C)c1ccc2c(c1)/C(=N/O)c1ccccc1-2,–,76.8%,72.3%,90.7%,64.7%,59.4%,75.7%,111%,48.9%,79.6%
NC(N)=NN=c1c(=O)c2ccccc2c1=O,-49.4% (active),–,78%,–,–,-44.9% (active),–,118%,72.1%,–
CCCCCCCCCCCCCCCCCc1nccn1CCO,13.6%,–,55.9%,–,92.4%,-44.4% (active),–,82.2%,33.7%,66.9%
Cn1cc(-c2csc(-c3cn(C)c4ncccc34)n2)c2cc(F)cnc21,–,75.2%,65%,60.6%,65.3%,72.4%,83.8%,98.7%,82.4%,83.3%
Cc1cc(Cl)ccc1Nc1nc(C(F)(F)F)ccc1C(=O)NCC(=O)N/N=C/c1c(Cl)cccc1Cl,–,97.7%,-16.1% (active),70.5%,63%,56.3%,85.7%,98.2%,67.7%,90.5%
Cc1c(C(N)=O)sc2c1c(=O)n(Cc1ccccc1)c1nnc(S(=O)(=O)CC(=O)Nc3ccc(Cl)cc3)n21,21.9%,–,35%,55.2%,67.4%,44.1%,–,33.1%,35.2%,64.9%
COc1ccc(C2CC(c3cccc(Nc4ccnc5cc(Cl)ccc45)c3)=NN2C=O)cc1 (stereo unspecified),-55.8% (active),–,25.7%,–,36%,31.7%,62.4%,-9.66% (active),16.5%,42.3%
CC(=O)Oc1ccc(C2OC(c3ccc4ccccc4c3OC(C)=O)=NN2C(C)=O)c(OC(C)=O)c1 (stereo unspecified),27.2%,–,24.5%,-9.16% (active),-11.8% (active),4.67% (active),37.9%,13%,13.2%,36.9%
O=C1Cc2cc(CCN3CCN(CCOCCO)CC3)c(Cl)cc2N1Cc1ccc(-c2ccccc2-c2nn[nH]n2)cc1,–,82.6%,56.1%,100%,74.9%,89.7%,101%,81.1%,94.1%,90.5%
